From PubChem BioAssay AID624483 (NMMLSC, 2012)
Screen size: about 360,000 compounds; about 11,000 (3.1%) were called active. Inconclusive results (about 2%) are left out. This is one part of a sample in which actives are shown more often than they occur. Values without a mark were called inactive. No stated cut-off is given here; in the data, active means fluorescence intensity above about 16000; inconclusive means no clear call, values can overlap the other calls; inactive means below that.

Test: counter-screen for toxin protease inhibitors: compound fluorescence, primary screen, artefact control for toxin protease inhibitor project, biochemical, multiplex microsphere, HTS (AID 624483)
Conditions: compound autofluorescence counterscreen, microsphere flow cytometry; active compounds read high

Structure (SMILES) | fluorescence intensity
CC1(C(=O)NCc2ccc3c(c2)OCO3)CCN1C(=O)Cc1cccc2ccccc12 (stereo not drawn) | 2930
CCCCCC(=O)Nc1ccc(-c2cn3cccnc3n2)cc1 | 4250
Cc1ccc(C(=O)N2CCCc3ccccc32)c(Cl)c1 | 3770
COc1ccc(-c2ccc(C(=O)NCCN3CCOCC3)c3occc23)c(C)c1 | 3620
CCCn1nc(C(=O)N2CCCc3ccccc32)c2ccccc2c1=O | 4370
Cc1nn(-c2ccccc2)c(Cl)c1C(=O)Nc1ccccc1 | 20900 (active)
COC(=O)c1ccc(OCC(O)CN(CCO)CC(O)Cn2ccc3ccccc32)cc1 (stereo not drawn) | 2540
CN(CC(=O)NC1CCN(Cc2ccccc2)CC1)S(=O)(=O)c1ccc(Cl)s1 | 4220
COCCNS(=O)(=O)c1cc(Br)ccc1OC | 24900 (active)
Cc1ccccc1SCC(=O)OCC(=O)N1CC(=O)Nc2ccccc21 | 3940
CN(Cc1nc2ccccc2s1)C(=O)c1ccc(F)cc1 | 3850
CN(C)/C=C/C(=O)c1cnc2sccn2c1=O | 4610
CCc1ccccc1NC(=O)CN1CCN(C(=O)c2cc(C3CC3)nn2-c2ccccc2)CC1 | 3950
COc1cncc(-c2cnc3sc(NCCc4ccccn4)nn23)c1 | 3330
COc1ccc(S(=O)(=O)N(C)C)cc1NC(=O)CSc1ncccn1 | 2020
CC1=C(C(=O)N2CCOCC2)CC(CC(=O)NCc2cccs2)C(=O)N1CCCN1CCCC1=O (stereo not drawn) | 4160
S=c1[nH]nc(CSCc2ccc(Cl)cc2Cl)n1-c1ccccc1 | 22300 (active)
CCOC(=O)c1ccc(-n2c(CCC(=O)O)ccc2-c2ccccc2)cc1 | 3600
Cc1nc(C)c(C(=O)Nc2ccc(C)c(F)c2)o1 | 20400 (active)
CC1(C)OC(=O)C2=C(C[C@@H](C3CCCCC3)O[C@@H]2c2ccc(Cl)cc2)O1 | 6270
Cc1ccc(-c2cnc(C(O)c3cc(Cl)cc(Cl)c3)[nH]2)cc1 (stereo not drawn) | 2960
CCCc1nc2oc3c(OCC)ncnc3c2c2c1COC(C)(C)C2 | 19200 (active)
CC=CCn1c(SCCCc2ccccc2)nc2c1c(=O)[nH]c(=O)n2C | 3020
COC(=O)Nc1ccc(S(=O)(=O)N2CCN(CCN3C(=O)C4C5C=CC(C5)C4C3=O)CC2)cc1 (stereo not drawn) | 21300 (active)

Structure (SMILES) | fluorescence intensity
Cc1ccc(CN(Cc2cccnc2)C(=S)Nc2cc(Cl)ccc2C)cc1 | 4690
COc1ccc(C(=O)Cn2nnc(-c3ccc(N4CCOCC4)cc3)n2)cc1OC | 24200 (active)
COc1ccc(CCNC(=O)c2cc3sccc3n2C)cc1OC | 21800 (active)
COC(=O)c1sccc1NS(=O)(=O)c1ccc(F)cc1F | 3170
O=C1CCC(C(=O)N2CCC(O)(c3ccccc3)CC2)CN1CCc1ccccc1 (stereo not drawn) | 5620
Cc1cccc(N)c1SC1CCCCC1O (stereo not drawn) | 2470
Cc1ccc(S(=O)(=O)N2CCN(C(=O)Cc3sc(C)nc3-c3ccc(F)cc3)CC2)c(C)c1 | 5210
Cc1nn(-c2ccccc2)c2[nH]c(C(F)(F)F)cc(=O)c12 | 4600
COC(=O)C1=C(N)Oc2c(oc(CO)cc2=O)C1c1c(F)cccc1Cl (stereo not drawn) | 3610
COc1cccc(C(=O)NNC(=O)/C=C/c2ccccc2)c1 | 6790
Cc1ccccc1CSc1nnc(-c2ccccn2)n1N | 16200 (active)
COc1ccc(C=C2CCC3C(CCCC34OCCO4)C2=O)cc1 (stereo not drawn) | 2890
CCN(CC)c1ccc(NC(=O)CN2C(=O)NC3(CCc4ccccc43)C2=O)cc1 (stereo not drawn) | 8580
CC(=O)Nc1ccccc1C(=O)OCC(=O)c1cccc2ccccc12 | 4440
CCC(=O)OCc1c(C(F)(F)F)nn(C)c1Oc1cccc(C(F)(F)F)c1 | 18100 (active)
O=C(NCc1ccccc1)C1C(=O)N(Cc2ccccc2)C(=O)C1C1(O)CCCC1 (stereo not drawn) | 8420
CCOC(=O)c1nnn(-c2nonc2-n2cccc2)c1CN1CCOCC1 | 10800
N=c1c2c3c(sc2ncn1N)CCCCC3 | 19400 (active)
COc1ccc(S(=O)(=O)N2CCCCCC2)cc1NC(=O)Cc1ccc(OC)c(OC)c1 | 3920
COc1ccc(-c2noc(CSc3ccc(C)cc3)n2)cc1 | 24000 (active)
CCCS(=O)(=O)N1CCCC(C(=O)NCc2ccco2)C1 (stereo not drawn) | 2870
CC1(C(=O)NCC2CCOCC2)Cc2c(-c3cccc(C(N)=O)c3)ccnc2O1 (stereo not drawn) | 4060
Cc1noc(C)c1C(=O)NCCc1ccc(S(N)(=O)=O)cc1 | 4000
CC(C)N1CCC(=NNc2ccc([N+](=O)[O-])cc2S(=O)(=O)N2CCOCC2)CC1 | 3480

Structure (SMILES) | fluorescence intensity
CN(C)C(=O)c1cccc(-c2cnc3c(NC=O)cc(-c4ccc(C(=O)N5CCOCC5)cc4)cn23)c1 | 3080
c1ccc(-c2ccnc3nc(-n4cccc4)nn23)cc1 | 16400 (active)
COc1cccc(-c2cnc(C(O)c3ccccc3OC)[nH]2)c1 (stereo not drawn) | 4140
CCCCC(=O)Nc1ccc(C(=O)NCCCn2ccnc2)cc1 | 10500
COc1ccc(OCc2ccc(-c3nc4ccccc4c(=O)n3N)o2)cc1 | 2450
CC12CCC(=O)C=C1CCC1C2C(O)CC2(C)C1CCC2(O)C(O)CO (stereo not drawn) | 5610
COc1ccc2c(Cl)c(-c3nnco3)sc2c1 | 3460
CC(C)n1c(NCc2c[nH]c3ccccc23)nc2ccccc21 | 2940
Cc1ccc(OCCCC(=O)Nc2ccc(N3CCOCC3)cc2)cc1 | 2550
COc1cc(C2NC(=O)NC(c3ccccc3)=C2C(C)=O)c(Br)cc1OCC(N)=O (stereo not drawn) | 3130
CC(=O)/C(=N\Nc1ccc(Cl)cc1Cl)Sc1cccc2cccnc12 | 7970
CCc1c(C)nc2ncnn2c1N1CCC(C(=O)NCc2ccc3c(c2)OCO3)CC1 | 20900 (active)
CC(=O)c1cccc(NC(=O)[C@@H](NC(N)=O)C(C)C)c1 | 3400
O=C1CC2(CC(c3ccc(Cl)cc3)=NO2)C(=O)N1c1ccccc1 (stereo not drawn) | 5420
COc1ccc(C)cc1S(=O)(=O)NCCc1ccccc1 | 11800
CC(=O)Nc1cccc(OCC(=O)/C=C2\N(C)c3ccccc3C2(C)C)c1 | 3790
COC(=O)c1ccc2c(c1)S(=O)(=O)NC2C (stereo not drawn) | 5730
CC(=O)Nc1cc(-c2ccc(N3CCN(C)CC3)cc2)cn2c(-c3ccc(F)cc3)cnc12 | 3850
O=c1c2ccccc2nc(-c2ccccc2)n1-c1ccccn1 | 4770
NC(=O)C1CCN(C(=O)COc2ccc3c4c(c(=O)oc3c2)CCC4)CC1 | 5000
CC1(C)CC(=O)C/C(=N\NC(=O)c2cccs2)C1 | 2600
CC1Cc2ccccc2N1C(=O)Cn1cnc2ccccc2c1=O (stereo not drawn) | 3200
COc1cccc(OCCOc2cccc(/C=N/n3cnnc3)c2)c1 | 23900 (active)
COC(=O)[C@]12CCCCC=C1N(Cc1ccccc1)C(=O)[C@H](CC(=O)NCc1ccc(C)o1)C2 | 5960

Structure (SMILES) | fluorescence intensity
O=S1(=O)CC(N2CCN(c3ccccn3)CC2)CN1Cc1ccc(F)cc1 (stereo not drawn) | 5970
O=C(N1CCCC1)C12CC3CC(C1)CC(C(=O)N1CCCC1)(C3)C2 | 2410
COc1ccc(CCN2C(=O)c3[nH]nc(-c4ccccc4O)c3C2c2ccc(C)cc2)cc1OC (stereo not drawn) | 17800 (active)
Cc1ccc(-c2nc3c(C)cc(Br)cn3c2Cc2ccccc2)cc1 | 4960
C=CCn1c(C)cc(C2=NNC(=NCC)SC2)c1C | 2100
COc1ccc([N+](=O)[O-])cc1N(CC(O)Cn1nnc2ccccc21)S(=O)(=O)c1ccc(C)cc1 (stereo not drawn) | 17900 (active)
OC(c1ccccc1)(c1ccccc1)C1CCN(CCCOc2ccccc2)CC1 | 6640
O=C(NC(=O)N1CCOCC1)c1ccccc1 | 9020
Cc1ccn(-c2cccc(-n3ccc(C)n3)n2)n1 | 2160
Cc1nn(Cc2ccccc2)c(C)c1NS(=O)(=O)c1ccccc1 | 5640
CCOC(=O)c1cnc(SCC(=O)Nc2cccc(OC)c2)nc1N | 24000 (active)
Cc1noc(C)c1C(=O)N1CCC1(C)C(=O)NS(=O)(=O)c1ccc(C#N)cc1 (stereo not drawn) | 3990
Cc1cccc(NC(=O)c2ccc3nsnc3c2)c1C | 2560
COc1ccc(-n2c(SCC(=O)NCc3cccs3)nnc2-c2ccoc2C)cc1 | 3110
CC(C)(C)Cc1c(C2CCCCC2)nc2ccc(Br)cn12 | 5440
COc1ccc(CCNC2=CC(=O)CC(C)(C)C2)cc1 | 3550
CCOC(=O)[C@H]1Nc2ccc(Cl)cc2[C@@H]2[C@H]1C1CC(c3ccccc31)N2C(=O)OCc1ccccc1 (stereo partly drawn) | 4370
COc1ccc(C)cc1S(=O)(=O)N(CC(=O)Nc1cccc([N+](=O)[O-])c1)c1ccc(C)cc1 | 2390
CCCc1nc(-c2ccccc2O)n(-c2ccccc2)n1 | 3640
COc1cc(Cn2c3ccc(NC(=O)CC(C)c4ccccc4)cc3c(=O)n2C)ccc1F (stereo not drawn) | 3950
Cn1c(Cc2cccs2)nnc1SCC(=O)Nc1ccccc1 | 5420
